# This is a sample that favours compounds with a hit; in the whole collection about 27% have one here.
# PTK2B oligo ant – Pyk2 (human) oligomerization antagonism | Q293 cells, Pyk2 FERM NanoBiT luminescence; stronger effect = lower value | Q14289 | 99,000 tested, 0.83% active | z-score (the deposit names both 25 µM and 10 µM);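 active = Z-score of -3 or lower, scaled per plate to the spread of control and sample wells; inactive = z-score above -3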;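 note: negative z-score means lost luminescence so less FERM oligomerization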
# CYP2C19 activ – cytochrome P450 2C19 (human) activation; 96,000 tested, under 10 active; activation factor at 5 µM; recombinant CYP2C19, luciferin-H EGE luminescence; stronger effect = higher value; 0 = fully inhibited enzyme, 1 = untreated enzyme; P33261;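 active = activation factor of at least 2 at 5 µM in the primary screen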;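 note: 0 = wells with 2.5 mM tranylcypromine and 1 = vehicle-only wells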
# CYP2C9 activ – increases human cytochrome P450 2C9 activity; 96,000 tested, 1.4% active; activation factor at 5 µM; recombinant CYP2C9, luciferin-H conversion, luminescence; stronger effect = higher value; factor 1 = untreated enzyme, 0 = blocked; P11712;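 active = activation factor of 2 or more for CYP2C9 at a 5 µM dose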;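 note: 0 = sulfaphenazole-blocked wells and 1 = vehicle-only wells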
# CYP2C19 inhib – blocks human cytochrome P450 2C19; AID 778; P33261; 96,000 tested, 21% active; CYP2C19 Supersomes, luciferin-H EGE luminescence, 30 min; inhibition, % at 5 µM;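 active = CYP2C19 inhibition above a set limit at 5 µM in the primary screen, cut at about 50% in these data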;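 note: plate controls were negative control wells for no effect and 2.5 mM tranylcypromine positive control for full effect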
# CYP2C9 inh – inhibitors of human CYP2C9; P11712; CYP2C9 Supersomes, luciferin-H conversion, luminescence; inhibition, % at 5 µM; 96,000 tested, 20% active; AID 777;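 active = blocking of liver enzyme CYP2C9 beyond about 50% at 5 µM, limit read from the data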
# Cav3 T inh – blocks human Cav3.2 T-type calcium channel; AID 449739; B-score at 10 µM; 100,000 tested, 4% active; Cav3.2-expressing cells, Fluo-4 calcium fluorescence FDSS; stronger effect = lower value;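 active = single-dose well whose peak fluorescence ratio is a statistical outlier from its plate by either plate-standardised score or position-corrected B-score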
# Target sequence (O95180 whole entry, looked up): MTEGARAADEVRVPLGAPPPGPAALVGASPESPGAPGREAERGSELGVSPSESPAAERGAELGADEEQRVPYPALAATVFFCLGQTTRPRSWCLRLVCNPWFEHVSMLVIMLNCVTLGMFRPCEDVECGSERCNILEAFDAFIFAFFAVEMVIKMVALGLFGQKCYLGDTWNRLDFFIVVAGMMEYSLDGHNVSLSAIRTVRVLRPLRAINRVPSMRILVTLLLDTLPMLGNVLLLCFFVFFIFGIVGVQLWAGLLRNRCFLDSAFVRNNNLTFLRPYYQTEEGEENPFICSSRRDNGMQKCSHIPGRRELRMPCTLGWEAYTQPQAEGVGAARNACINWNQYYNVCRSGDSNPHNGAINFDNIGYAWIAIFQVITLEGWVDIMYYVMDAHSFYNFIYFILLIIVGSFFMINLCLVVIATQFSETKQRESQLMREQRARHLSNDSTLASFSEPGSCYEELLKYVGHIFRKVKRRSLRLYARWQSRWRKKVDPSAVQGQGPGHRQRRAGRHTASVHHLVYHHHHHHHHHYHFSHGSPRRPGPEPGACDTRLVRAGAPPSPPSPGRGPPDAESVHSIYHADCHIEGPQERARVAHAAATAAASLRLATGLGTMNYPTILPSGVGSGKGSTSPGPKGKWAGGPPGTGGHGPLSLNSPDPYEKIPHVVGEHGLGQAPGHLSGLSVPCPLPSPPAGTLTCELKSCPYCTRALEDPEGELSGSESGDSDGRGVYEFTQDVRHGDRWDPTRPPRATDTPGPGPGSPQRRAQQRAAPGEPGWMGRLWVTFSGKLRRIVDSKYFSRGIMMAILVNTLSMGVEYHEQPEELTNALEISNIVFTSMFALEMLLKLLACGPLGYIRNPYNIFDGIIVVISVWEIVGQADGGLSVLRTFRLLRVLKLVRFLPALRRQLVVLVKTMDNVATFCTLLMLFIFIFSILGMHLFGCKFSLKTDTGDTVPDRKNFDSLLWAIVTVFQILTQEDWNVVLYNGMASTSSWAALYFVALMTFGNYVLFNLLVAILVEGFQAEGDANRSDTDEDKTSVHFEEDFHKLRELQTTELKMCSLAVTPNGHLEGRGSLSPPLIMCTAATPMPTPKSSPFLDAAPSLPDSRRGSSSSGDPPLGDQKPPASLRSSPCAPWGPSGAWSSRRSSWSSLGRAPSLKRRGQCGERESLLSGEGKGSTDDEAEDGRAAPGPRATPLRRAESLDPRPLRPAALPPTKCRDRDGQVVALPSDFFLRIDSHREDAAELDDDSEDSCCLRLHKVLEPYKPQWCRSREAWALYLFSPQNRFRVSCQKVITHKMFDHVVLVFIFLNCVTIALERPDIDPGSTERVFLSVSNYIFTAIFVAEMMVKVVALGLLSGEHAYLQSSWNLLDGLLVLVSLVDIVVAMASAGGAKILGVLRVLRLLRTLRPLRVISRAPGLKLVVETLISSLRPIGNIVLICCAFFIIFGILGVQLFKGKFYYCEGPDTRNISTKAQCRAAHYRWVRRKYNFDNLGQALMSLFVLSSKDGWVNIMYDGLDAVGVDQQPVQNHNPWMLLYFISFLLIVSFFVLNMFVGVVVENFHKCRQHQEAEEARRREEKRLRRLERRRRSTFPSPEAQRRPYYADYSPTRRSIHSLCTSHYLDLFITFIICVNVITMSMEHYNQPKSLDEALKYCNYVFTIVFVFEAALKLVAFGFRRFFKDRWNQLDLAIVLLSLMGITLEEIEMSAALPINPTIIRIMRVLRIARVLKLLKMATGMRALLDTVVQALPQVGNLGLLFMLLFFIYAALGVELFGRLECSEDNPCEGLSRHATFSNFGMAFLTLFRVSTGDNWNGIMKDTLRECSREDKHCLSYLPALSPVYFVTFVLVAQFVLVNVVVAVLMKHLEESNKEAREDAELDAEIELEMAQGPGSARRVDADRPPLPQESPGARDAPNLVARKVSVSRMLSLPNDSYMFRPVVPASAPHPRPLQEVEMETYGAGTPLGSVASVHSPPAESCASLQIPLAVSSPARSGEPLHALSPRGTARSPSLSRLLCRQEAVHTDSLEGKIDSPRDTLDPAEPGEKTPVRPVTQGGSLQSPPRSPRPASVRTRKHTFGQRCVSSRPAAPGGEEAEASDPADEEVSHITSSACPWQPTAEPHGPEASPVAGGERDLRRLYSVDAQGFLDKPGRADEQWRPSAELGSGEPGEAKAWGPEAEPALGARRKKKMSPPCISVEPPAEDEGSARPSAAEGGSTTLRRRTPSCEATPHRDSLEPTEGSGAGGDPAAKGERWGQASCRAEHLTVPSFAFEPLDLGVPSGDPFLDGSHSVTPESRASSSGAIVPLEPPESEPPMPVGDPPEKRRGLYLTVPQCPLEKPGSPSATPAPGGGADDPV
# Numbers without * were called inactive; . = no result given.
SMILES,PTK2B oligo ant,CYP2C19 activ,CYP2C9 activ,CYP2C19 inhib,CYP2C9 inh,Cav3 T inh
CCOc1cc(N2CCOCC2)c(OCC)cc1NC(=O)CN1C(=O)NC2(CCc3ccccc32)C1=O (configuration not stated),0.77,0.8,0.6,21,44,0.077
Cc1sc(NC(=O)c2ccco2)c(CN2CCN(c3ccccn3)CC2)c1C,-1.5,0.3,0.1,65*,89*,0.17
O=C(CSc1nc(C2CC2)nc2sc3c(c12)CCCC3)NCc1ccco1,0.8,1.1,1,-15,-4,-0.19
Cn1c(CNc2ccc(Cl)cc2)nnc1SCc1ccccc1,-0.46,0.7,0.4,34,57*,-2.3
COc1ccc(C)cc1S(=O)(=O)NCCC1=CCCCC1,-1.1,0.6,0.7,36,35,-2.6
CSc1nc(Sc2ccccc2)c2ccccc2n1,0.1,0.5,0.2,49,85*,0.43
COc1ccc(CSc2nc3ccccc3[nH]2)cc1,1.1,0.5,0.4,48,63*,-0.084
Cc1ccc(OCc2nc(C#N)c(NCc3ccc4c(c3)OCO4)o2)cc1,-0.66,0,0,98*,99*,-6.5*
CCOC(=O)C1CCCN(C(=O)c2cc(-c3ccccc3)on2)C1 (configuration not stated),-1.2,0.8,2.5*,17,-155,0.66
CCc1cccc(NC2c3ccccc3C(=O)N2c2ccc(C)cn2)c1 (configuration not stated),.,0.2,0.5,85*,50*,-4.4*
O=C(CCS(=O)(=O)c1ccccc1)NC12CC3CC(CC(C3)C1)C2,0.7,1,0.9,4,8,0.53
Cc1cc(Nc2cc(Cl)nc(Sc3ccc(NC(=O)C4CC4)cc3)n2)n[nH]1,.,.,.,.,.,0.33
Cc1ccc(CNC(=O)c2cc3c(C)nc4ccccc4c3o2)cc1,.,0.9,0.9,14,10,-1.1
c1ccc(C(c2ccccc2)N2CCN(c3nc4ccccc4n4cnnc34)CC2)cc1,.,1.1,0.9,-12,12,-3
O=C(NCCc1ccccc1)c1cnn2c(C(F)F)cc(C3CC3)nc12,-1.6,0.1,0.5,87*,46,-3
CCOC(=O)n1c(=O)oc2ccccc21,-0.52,1,1,2,4,.
Cn1c(NC(=O)c2cc(Cl)ccc2Cl)cc(=O)n(C)c1=O,.,0.7,0.8,26,16,-0.46
CCc1c(C)nc(SCC(=O)CC(=O)OC(C)C)c(C#N)c1C,-1.3,0.2,0.6,77*,36,-3.3
O=C(C1CCCN1C(=O)c1cccs1)N1CCN(Cc2ccc3c(c2)OCO3)CC1 (configuration not stated),1.6,.,.,.,.,.
CC1Cc2ccccc2N1C(=O)c1cc2sccc2n1Cc1ccc(F)cc1 (configuration not stated),-1.5,.,.,.,.,-5.6*
COc1cc(CC(=O)Nc2ncc(C)s2)cc(OC)c1OC,0.36,0.3,0.5,73*,54*,-2.1
COc1ccc(C)cc1NC(=O)C(C)N(c1ccc(C)cc1)S(C)(=O)=O (configuration not stated),-1,0.6,0.4,44,56*,-0.23
COc1ccc(OCc2n[nH]c(=S)o2)cc1,0.58,0.9,0.1,14,89*,0.7
Cc1ccc(-c2c(C(=O)NCc3ccc(F)cc3)oc(=O)c3ccccc23)cc1,-1.6,.,.,.,.,.
CCCn1nc2cc(C(=O)NCCCCc3ccccc3)ccc2c1OCC,.,0.6,0.6,41,36,-3.1
SMILES,PTK2B oligo ant,CYP2C19 activ,CYP2C9 activ,CYP2C19 inhib,CYP2C9 inh,Cav3 T inh
O=C(Nc1nc(-c2ccc(S(=O)(=O)N3CCOCC3)cc2)cs1)c1ccccc1,.,0.9,0.5,9,48,.
CCCCN1CN(S(=O)(=O)c2cccs2)c2nc3ccccc3nc21,.,1,1,2,-2,0.58
COc1cc(/C=N/NC(=O)/C(=C\c2ccc([N+](=O)[O-])cc2)NC(=O)c2ccccc2)cc(OC)c1O,-0.01,0.6,0.7,44,32,0.16
Cc1cc(C(=O)Nc2ccc(N3CCOCC3)cc2)c2ccccc2n1,-0.32,1,1.1,0,-11,0.56
CC(C)(C)OC(=O)NCCCCCc1nnc(SCC(=O)Nc2cccc(Cl)c2)o1,-0.21,0.1,0.1,93*,90*,-7.3*
CCOC(=O)c1cccc(NC(=O)CSc2nnnn2CC)c1,1.2,0.4,0.2,55*,83*,0.37
O=S(=O)(c1cccc(C(F)(F)F)c1)N1CCN(c2ccccc2)CC1,-2,0.7,0.9,27,6,-0.52
CC(NC(=O)c1ccc(CS(=O)(=O)c2ccc(Cl)cc2)o1)c1ccc2c(c1)OCCO2 (configuration not stated),-0.5,0.5,0.3,50,74*,-2
O=C(CCn1c(=O)c2ccccc2n(Cc2cccnc2)c1=O)NCc1ccc2c(c1)OCO2,0.65,0.2,0.3,77*,69*,2.9
CCN(CC)S(=O)(=O)c1cccc(C(=O)Nc2cc(C)cc(C)c2)c1,-0.39,0.6,0.6,41,40,-3.4*
Cc1cccc(C(=O)NCCN2CCN(c3ccccc3)CC2)c1,1.6,0.9,0.9,11,12,1.7
COc1ccc(C2C(C#N)=C(N)N(c3sc4c(c3C#N)CCCC4)C3=C2C(=O)CC(C)(C)C3)cc1 (configuration not stated),-1.7,0.8,0.6,17,42,0.68
CCCCS(=O)CC(COCc1ccccc1)OC(=O)CSc1nc(C)cc(C)n1 (configuration not stated),0.9,0.7,0.9,25,12,1.1
CC(C)n1c(=NC(=O)c2ccco2)c(C#N)cc2c(=O)n3ccccc3cc21,1.6,.,.,.,.,.
COc1ccccc1N1CCN(C(=O)C(NS(=O)(=O)c2cccs2)c2ccccc2)CC1 (configuration not stated),0.24,0.4,0.6,62*,44,-0.022
COC(=O)c1cccc(NC(=O)/C(=C\c2ccccc2)NC(=O)c2ccccc2Cl)c1,-1.1,1,0.8,-4,22,-0.28
O=C(NCc1nc(-c2ccccc2)no1)c1ccc2c(c1)OCO2,0.4,0.8,0.8,22,23,-1.9
COC(=O)c1sc(NC(=O)COc2ccccc2)nc1C,-1.1,0.3,0.1,71*,94*,.
CN(C)/C=N/c1sc2c(c1C#N)CC(C)(C)NC2(C)C,0.98,.,.,.,.,-0.14
O=c1[nH]c2ccccc2n1C1CCCCC1,-0.96,0.8,1.1,15,-10,.
CCOc1ncccc1C(=O)OCc1ccc(C(=O)OC)o1,1.2,0.8,0.9,24,12,-0.044
COC(=O)c1ccc(NS(=O)(=O)c2cccc3cccnc23)cc1,-0.5,1.1,0.9,-5,8,0.39
CCOc1ccc(-c2nc(-c3cccnc3)no2)cc1OCC,-0.26,0.4,0.9,62*,13,0.22

# High-throughput results from PubChem BioAssay.
